# Results filed as inconclusive are left out. Active and inactive are the calls of the source. Calls follow the shape of the dose curve; as a rule, active = well fitted inhibition curve with a large enough effect; inconclusive = small, poorly fitted or top-dose-only effect; inactive = flat fitted curve, though single readings scatter.
# Target: Luciferin 4-monooxygenase (Photinus pyralis) (UniProt P08659)
# Test: Biochemical firefly luciferase enzyme assay for NPC (AID 624030);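 also: purified P. pyralis luciferase at 10 nM with luciferin and ATP substrate; 0% = DMSO and -100% = full luciferase inhibition by PTC124 control; nearly all actives have a fitted effect of over 70% in size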
# Settings: purified P. pyralis luciferase, luminescence, 5 min; series mostly up to 58.6 µM; activity change, negative = inhibition: at the top concentration
# Outline: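 Counter-screen for direct inhibition of the luciferase enzyme by approved-drug library compounds, run at 10 nM enzyme in 50 mM Tris acetate (final). Luminescence was read within 5 min of enzyme-buffer addition and normalized to PTC124 versus DMSO (0%).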
# Luciferin 4-monooxygenase (Photinus pyralis), sequence (P08659 whole entry, looked up): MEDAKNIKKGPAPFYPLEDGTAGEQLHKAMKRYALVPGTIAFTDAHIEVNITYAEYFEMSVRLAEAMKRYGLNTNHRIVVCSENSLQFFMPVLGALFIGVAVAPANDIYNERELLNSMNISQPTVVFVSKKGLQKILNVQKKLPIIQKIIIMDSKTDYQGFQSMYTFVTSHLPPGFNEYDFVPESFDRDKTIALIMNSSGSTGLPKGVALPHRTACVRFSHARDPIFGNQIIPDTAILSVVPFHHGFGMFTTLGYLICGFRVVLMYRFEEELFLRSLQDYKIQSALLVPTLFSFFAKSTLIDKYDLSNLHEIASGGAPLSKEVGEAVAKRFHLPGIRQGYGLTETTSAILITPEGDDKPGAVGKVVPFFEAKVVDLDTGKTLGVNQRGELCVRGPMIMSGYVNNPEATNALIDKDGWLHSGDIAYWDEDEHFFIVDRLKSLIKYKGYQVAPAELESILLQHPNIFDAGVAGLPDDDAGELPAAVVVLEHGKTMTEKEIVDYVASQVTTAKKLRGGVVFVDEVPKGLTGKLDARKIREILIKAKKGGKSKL
row,Structure (SMILES),"activity change, negative = inhibition"
1,COC1=C(C(=O)O)N2C(=O)[C@@H](NC(=O)C(N)C3C=CCC=C3)[C@H]2SC1 (some centres undefined),-1.33% (inactive)
2,CC(CSC(=O)c1ccccc1)C(=O)N1CC(Sc2ccccc2)CC1C(=O)O (centres undefined),-1.79% (inactive)
3,C[N+]1(C)CCC(OC(=O)CC(O)(c2ccccc2)C2CCCC2)C1 (centres undefined),0.887% (inactive)
4,CC(C)C[C@@H](NC(=O)[C@@H](COC(C)(C)C)NC(=O)[C@H](Cc1ccc(O)cc1)NC(=O)[C@@H](CO)NC(=O)[C@@H](Cc1c[nH]c2ccccc12)NC(=O)[C@@H](Cc1cnc[nH]1)NC(=O)[C@@H]1CCC(=O)N1)C(=O)N[C@H](CCCN=C(N)N)C(=O)N1CCC[C@H]1C(=O)NNC(N)=O,1.2% (inactive)
5,C=C[C@]1(C)C[C@@H](OC(=O)CO)[C@]2(C)C(C)CC[C@]3(CCC(=O)[C@H]32)[C@@H](C)[C@@H]1O (some centres undefined),-0.3% (inactive)
6,CC12C=CC(=O)C=C1CCC1C2C(O)CC2(C)C1CCC2(O)C(=O)COC(=O)CCC(=O)O (centres undefined),-0.0354% (inactive)
7,CN1CC[C@H](c2c(O)cc(O)c3c(=O)cc(-c4ccccc4Cl)oc23)[C@@H](O)C1,-13.6% (inactive)
8,COCC1=C(C(=O)OC(C)OC(=O)OC(C)C)N2C(=O)C(NC(=O)/C(=N\OC)c3csc(N)n3)C2SC1 (centres undefined),1.77% (inactive)
9,Cc1c(N)nc([C@@H](CC(N)=O)NC[C@H](N)C(N)=O)nc1C(=O)N[C@H](C(=O)N[C@@H](C)[C@@H](O)[C@@H](C)C(=O)N[C@H](C(=O)NCCc1nc(-c2nc(C(=O)NCCCN[C@H](C)c3ccccc3)cs2)cs1)[C@H](C)O)[C@@H](O[C@H]1O[C@@H](CO)[C@H](O)[C@@H](O)[C@H]1O[C@H]1O[C@@H](CO)[C@@H](O)[C@H](OC(N)=O)[C@H]1O)c1cnc[nH]1,1.68% (inactive)
10,CCC[C@@H]1CC(C(=O)NC(C2O[C@H](SC)C(OP(=O)(O)O)[C@H](O)[C@H]2O)[C@H](C)Cl)N(C)C1 (some centres undefined),-3.85% (inactive)
11,CO[C@H]1[C@@H](O)[C@H](N)[C@@H](O[C@H]2O[C@@H]([C@H](C)N)CC[C@H]2N)[C@H](O)[C@@H]1N(C)C(=O)CN,10.6% (inactive)
12,C/C=C(/CC[C@@H](C)[C@H]1CCC2C3=CC[C@H]4[C@H](C)[C@@H](O)CC[C@]4(C)C3CC[C@@]21C)C(C)C (some centres undefined),0.561% (inactive)
13,CO/N=C1\C[C@]2(C[C@@H]3C[C@H](C/C=C(/C)C[C@@H](C)/C=C\C=C4\CO[C@@H]5[C@@H](O)C(C)=C[C@@H](C(=O)O3)[C@]45O)O2)O[C@@H](/C(C)=C/C(C)C)[C@H]1C,-2.95% (inactive)
14,CO[C@@H]1[C@@H]([C@H](C)[C@@H]2O[C@@]3(CC[C@@](C)([C@H]4CC[C@@](C)([C@H]5O[C@H]([C@H]6O[C@](C)(O)[C@H](C)C[C@@H]6C)C[C@H]5O[C@H]5C[C@@H](OC)[C@H](OC)[C@@H](C)O5)O4)O3)C[C@@H](O)[C@@H]2C)O[C@@](O)(CC(=O)O)[C@H](C)[C@H]1OC,-1.07% (inactive)
15,CCN(CC)CCOc1ccc(/C(=C(/Cl)c2ccccc2)c2ccccc2)cc1,6.1% (inactive)
16,C[N+](C)(CCOc1ccccc1)Cc1cccs1 (tested in a mixture with another compound),-4.67% (inactive)
17,OC[C@H]1O[C@H](OC/C=C/c2ccccc2)[C@H](O)[C@@H](O)[C@@H]1O,-0.742% (inactive)
18,CC(=O)OCC(=O)C1(O)CCC2C3CCC4=CC(=O)CCC4(C)C3(F)C(O)CC21C (centres undefined),-3.24% (inactive)
19,CCCC(=O)O[C@]1(C(=O)COC(=O)CC)CC[C@@H]2[C@@H]3CCC4=CC(=O)CC[C@]4(C)[C@H]3[C@@H](O)C[C@@]21C,54.4% (inactive)
20,C/C=C1\NC(=O)[C@H]2CSSCC/C=C\[C@H](CC(=O)N[C@H](C(C)C)C(=O)N2)OC(=O)C(C(C)C)NC1=O (some centres undefined),-3.53% (inactive)
21,CCOC(=O)CCC(=O)OC1C(OC2C(C)C(OC3CC(C)(OC)C(O)C(C)O3)C(C)C(=O)OC(CC)C(C)(O)C(O)C(C)C(=O)C(C)CC2(C)O)OC(C)CC1N(C)C (centres undefined),-1.9% (inactive)
22,CCC(C)C1OC2(C=CC1C)CC1CC(C/C=C(\C)C(OC3CC(OC)C(OC4CC(OC)C(NC(C)=O)C(C)O4)C(C)O3)C(C)/C=C/C=C3\COC4C(O)C(C)=CC(C(=O)O1)C34O)O2 (centres undefined) (tested in a mixture with another compound),-3.99% (inactive)
23,CC1NC(=O)C(N)CNC(=O)C(C2CCN=C(N)N2)NC(=O)/C(=C/NC(N)=O)NC(=O)C(CNC(=O)CC(N)CCCN)NC1=O (centres undefined),9.29% [at 24.9 µM] (inactive)
24,CCC(=O)Oc1ccc2c(c1)CCC1C2CC[C@]2(C)C(OC(=O)CC)CCC12 (some centres undefined),1.77% (inactive)

# Source: PubChem BioAssay (NCATS)
